In PubChem BioAssay AID624094 (National Center for Advancing Translational Sciences (NCATS), 2012):
Results filed as inconclusive are left out. Calls of active or inactive are those of the source. The call rests on the fitted dose curve; in most records, active means well fitted inhibition curve with a large enough effect; inconclusive means small, poorly fitted or top-dose-only effect; inactive means flat fitted curve, though single readings scatter.

Biological target: Dual specificity protein kinase CLK4 (Homo sapiens) (UniProt Q9HAZ1)
Test: Confirmation Assay for Inhibitors of Clk4 (Kinase-Glo Assay): KU probe
Conditions: recombinant Clk4, Kinase-Glo ATP luminescence; series mostly up to 76.9 µM
How it was run: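 Read-out was Kinase-Glo luciferase luminescence of ATP left after 4.5 h room-temperature reaction. Final conditions: Clk4 25 nM, ATP 1 uM, RS peptide 100 uM, 25 mM Tris pH 7.5, 10 mM MgCl2, 0.5 mM EGTA, 2.5 mM DTT, 0.01% Triton X-100.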

Dual specificity protein kinase CLK4 (Homo sapiens), sequence (Q9HAZ1 whole entry, looked up): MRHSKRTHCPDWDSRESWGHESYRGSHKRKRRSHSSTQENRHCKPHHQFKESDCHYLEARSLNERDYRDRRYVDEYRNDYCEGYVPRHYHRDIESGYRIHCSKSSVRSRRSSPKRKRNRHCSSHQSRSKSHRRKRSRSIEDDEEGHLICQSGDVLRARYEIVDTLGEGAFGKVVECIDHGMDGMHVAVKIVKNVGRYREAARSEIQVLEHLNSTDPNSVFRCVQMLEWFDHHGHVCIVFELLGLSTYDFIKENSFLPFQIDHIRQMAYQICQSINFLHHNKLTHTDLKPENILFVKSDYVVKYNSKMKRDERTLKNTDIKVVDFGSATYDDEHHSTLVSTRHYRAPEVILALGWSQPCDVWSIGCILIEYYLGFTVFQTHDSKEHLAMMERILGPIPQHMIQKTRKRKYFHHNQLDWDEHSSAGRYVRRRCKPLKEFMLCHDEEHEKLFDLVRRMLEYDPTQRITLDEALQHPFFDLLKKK

Compound | Potency
Cc1noc(C)c1-c1nccc(NCc2ccc(Cl)c(Cl)c2)n1 | inactive
COc1ccc(-c2ccnc(NCc3ccc(Cl)c(Cl)c3)n2)cc1OC | 26 µM (active)
Nc1ncnc2c1c(I)cn2C1OC(CO)C(O)C1O (configuration not stated) | 0.0116 µM (active)
Cc1ccc(CNc2ccnc(-c3ccc(N(C)C)cc3)n2)cc1 | inactive
CC(=O)c1ccc(-c2ccc3ncnc(NCc4ccc(C)o4)c3c2)o1 | 0.13 µM (active)
Fc1ccc(CNc2ccnc(-c3ccc4c(c3)OCO4)n2)cc1Cl | 5.19 µM (active)
Brc1cc(Br)cc(CNc2ccnc(-c3ccc4c(c3)OCO4)n2)c1 | 5.82 µM (active)
Clc1cc(CNc2ccnc(-c3ccc4c(c3)OCO4)n2)ccn1 | 3.68 µM (active)
c1cc(-c2ccoc2)nc(-c2ccc3c(c2)OCO3)n1 | 4.12 µM (active)
CCCNc1ncnc2ccc(-c3ccc4c(c3)OCO4)cc12 | 0.0582 µM (active)
COc1cccc(-c2nccc(NCc3ccc(Cl)c(Cl)c3)n2)c1 | 14.6 µM (active)
O=[N+]([O-])c1cc(Nc2nccc(-c3ccc4c(c3)OCO4)n2)cc(C(F)(F)F)c1 | 0.104 µM (active)
CCCN(C)c1ncnc2ccc(-c3ccc4c(c3)OCO4)cc12 | 0.0582 µM (active)
Fc1cc(CNc2ccnc(-c3ccc4c(c3)OCO4)n2)ccc1Cl | 13 µM (active)
c1nc(NCC2CCCCC2)c2cc(-c3ccc4c(c3)OCO4)ccc2n1 | 0.0654 µM (active)
Clc1ccc(CNc2nccc(-c3ccc4[nH]ncc4c3)n2)cc1Cl | 0.026 µM (active)
COc1cccc(-c2ccnc(NCc3ccc(Cl)cc3)n2)c1 | 5.82 µM (active)
